Shown are actives, neighbours in structure and some others; about 21% of the full set was active somewhere.
Pf growth 96h: Primary qHTS for delayed death inhibitors of the malarial parasite plastid, 96 hour incubation; P. falciparum luciferase reporter growth, 96 h; Potency, µM (series often up to 28.7 µM), without a hit: at the highest dose activity change, negative = inhibition, hits mostly inhibitors; hit rate 6.9% among 320,000; AID 504834, 2011; further: potency means the concentration at half of the fitted maximal effect; on the % scale 0 is the no-effect control and ±100 the full control effect
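Compounds incubated with erythrocytes infected by luciferase-expressing P. falciparum (2% hematocrit, 0.05% parasitemia final) for 96 hours, 37 C in 5% CO2. Growth inhibition scored as decreased luciferase luminescence.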
HCMV inh: qHTS Assay for inhibitors of the human cytomegalovirus (HCMV); HFF cells, HCMV-luciferase reporter, 72 h; stronger effect = lower value; activity change, negative = inhibition, % at 57.5 µM; hit rate 4.5% among 410,000; AID 1259415, 2018; in the data active means activity change below about -60%; inconclusive means no clear call, values can overlap the other calls; inactive means above about -39%; further: on the % scale 0 is the no-effect control and ±100 the full control effect
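Steps: HFFs plated, 16 h 37C; compounds added; HCMV-luciferase added to MOI 1 PFU/cell; 72 h 37C; OneGlo reagent, 5 min room temperature; luminescence read, normalized to controls.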
Pf growth 48h: Primary qHTS for delayed death inhibitors of the malarial parasite plastid, 48 hour incubation; P. falciparum luciferase growth in erythrocytes, 48 h; hit rate 5.9% among 310,000; Potency, µM (titrated, usually from 28.7 µM), for the others: top-dose activity change, negative = inhibition, usual class: inhibitors; AID 504832, 2011; further: potency means the concentration at half of the fitted maximal effect; on the % scale 0 is the no-effect control and ±100 the full control effect
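Cell-based growth assay: transgenic P. falciparum expressing firefly luciferase, cultured in red cells within RPMI 1640 containing 0.5% w/v Albumax, 24 mM bicarbonate and gentamycin. A drop in luciferase activity indicates inhibition.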
Shiga inhibitor: A qHTS for Small Molecule Inhibitors of Shiga Toxin; Vero cells, Shiga toxin protein synthesis inhibition reporter; inhibition, % at 38.7 µM; hit rate 9.2% among 290,000; in the data active means inhibition mostly above about 28%, no sharp cut-off; inactive means mostly below about 43%; further: 0% is about no effect
Cycloheximide cs: Cycloheximide Counterscreen for Small Molecule Inhibitors of Shiga Toxin; max response, %; cell reporter, cycloheximide protein synthesis inhibition counterscreen; hit rate 12% among 300,000; in the data active means max response mostly above about 13%, no sharp cut-off; inactive means mostly below about 14%; further: read at 38.3 µM for the half of the compounds with a filed dose; 0% is about no effect
HCV inhibitor: qHTS Assay for Inhibitors of Hepatitis C Virus (HCV) | Huh7.5.1 HCVcc-Cre infection, luciferase reporter, 44 h | Potency, µM (titrated, usually from 41.8 µM), without a hit: top-dose activity change, negative = inhibition, most hits filed as inhibitors | hit rate 3.4% among 340,000; further: potency means the concentration at half of the fitted maximal effect; on the % scale 0 is the no-effect control and ±100 the full control effect
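Cells seeded at 1,000/well and cultured 4 h, then compounds added followed by HCVcc-Cre virus (~0.5 moi). After 44 h further culture, luciferase substrate was added, plates held 15 min at room temperature, and luminescence read for 15 sec.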
* marks the source's active call; other numbers are inactive results; [ ] = dose if it differs, or a comment. Unless noted, the call rests on the fitted dose curve; in most records, active means well fitted inhibition curve with a large enough effect; inconclusive means small, poorly fitted or top-dose-only effect, or another doubt; inactive means no such curve, though single readings can be large or run the other way.

Screening O=C(NCc1ccc(F)cc1)C1CCCN(c2nc3ccsc3c(=O)s2)C1 (stereo not drawn) returned Pf growth 96h inconclusive, HCMV inh -30.2, Pf growth 48h inconclusive, Shiga inhibitor -9.7, Cycloheximide cs -3.0 and HCV inhibitor 1.7%.
`CCN(CC)S(=O)(=O)c1cccc(C(=O)NC(C(=O)NNC(=O)c2ccccc2F)C(C)C)c1` (stereo not drawn) gave HCMV inh -12.0 and HCV inhibitor -1.5%.
Screening CCCCN(C(=O)c1ccc(NC(=O)C(C)C)cc1)c1ccccc1 returned Pf growth 96h inconclusive, HCMV inh -22.8, Pf growth 48h inconclusive, Shiga inhibitor 30.8, Cycloheximide cs 9.4 and HCV inhibitor -12.2%.
COc1ccc(/C(N)=N/OC(=O)c2cccc([N+](=O)[O-])c2C)cc1 was read as Pf growth 96h -8.6%, HCMV inh 92.6, Pf growth 48h inconclusive, Shiga inhibitor 33.2, Cycloheximide cs -2.3 and HCV inhibitor inconclusive.
Screening COc1ccc(C(=O)N(Cc2cc(OC)c(OC)c(OC)c2)C2CCS(=O)(=O)C2)cc1Cl (stereo not drawn) returned HCMV inh 15.0.
Screening Cn1nnc(NC(=O)c2cccc(OCc3ccccc3)c2)n1 returned Pf growth 96h 3.0%, HCMV inh 15.7, Pf growth 48h inconclusive, Shiga inhibitor 14.8, Cycloheximide cs -2.3 and HCV inhibitor inconclusive.
For COCCNC(=O)C(=O)NCCN1CCNCC1 the results were Pf growth 96h 1.0%, HCMV inh -24.3, Pf growth 48h 19.8%, Shiga inhibitor -3.0, Cycloheximide cs -1.3 and HCV inhibitor -0.6%.
`C#CC(CC)(CC)NC(=O)Nc1ccc(OCC)cc1` gave Pf growth 96h 0.0%, HCMV inh 27.1, Pf growth 48h 13.4%, Shiga inhibitor 26.1, Cycloheximide cs 11.4 and HCV inhibitor 4.9%.
CCOC(=O)c1c(S(=O)(=O)N2CCCC(C(=O)Nc3cccc(C#N)c3)C2)c(C)n(C)c1C (stereo not drawn) was read as HCMV inh -32.7.
`CCCOC(=O)Nc1ccc([As](=O)(O)O)cc1NC(=O)OCCC` gave Pf growth 96h inconclusive, HCMV inh -80.1*, Pf growth 48h inconclusive, Shiga inhibitor 2.2, Cycloheximide cs 5.9 and HCV inhibitor 25.9%.
For COc1ccc(CC(N)c2csc(NC(=O)C(c3ccccc3)c3ccccc3)n2)cc1 (stereo not drawn) the results were HCMV inh -64.8*.
`CCn1c(SCC(=O)N2CCCC2)nnc1-c1ccc(S(=O)(=O)N2CCCCCC2)cc1` gave Pf growth 96h inconclusive, HCMV inh 0.8, Pf growth 48h 9.28µM*, Shiga inhibitor -7.3, Cycloheximide cs 1.7 and HCV inhibitor -4.6%.
Screening CC(C(=O)c1c[nH]c2ccccc12)N1CCc2ccccc2C1 (stereo not drawn) returned Pf growth 96h 2.94µM*, HCMV inh inconclusive, Pf growth 48h inconclusive, Shiga inhibitor 32.7, Cycloheximide cs 0.6 and HCV inhibitor 13.6%.
Screening CCOc1ccc(-c2nnn(CC(=O)NCc3ccco3)n2)cc1 returned Pf growth 96h inconclusive, HCMV inh 21.9, Pf growth 48h 28.7%, Shiga inhibitor 28.3, Cycloheximide cs 25.6* and HCV inhibitor -1.2%.
Screening Oc1oc(-c2ccccc2Br)nc1C=Nc1ccc(Br)cn1 returned Pf growth 96h 0.0%, HCMV inh inconclusive, Pf growth 48h 0.8%, Shiga inhibitor 25.6, Cycloheximide cs 17.4 and HCV inhibitor -7.8%.
For COC(=O)c1cc2ccccn2c2c(C(=O)OC)c(C(=O)OC)cc1-2 the results were Pf growth 96h -9.5%, HCMV inh 46.2, Shiga inhibitor -14.7, Cycloheximide cs -4.5 and HCV inhibitor inconclusive.
O=C(C=Cc1ccco1)N1CCOCC1 was read as HCMV inh -13.8 and HCV inhibitor 10.3%.
O=S(=O)(Cc1ccc(Cl)cc1)Nc1ccc(Cl)cn1 was read as Pf growth 96h -7.1%, HCMV inh -100.5*, Pf growth 48h 26.6%, Shiga inhibitor 25.1*, Cycloheximide cs 11.1 and HCV inhibitor 18.0%.
For CCN1CCCC1CNC(=O)CCNC(=O)c1cc(OC)c(OC)c(OC)c1 (stereo not drawn) the results were Pf growth 96h 2.62µM*, HCMV inh 6.9, Pf growth 48h -21.2%, Shiga inhibitor -22.6, Cycloheximide cs 1.8 and HCV inhibitor -17.9%.
For N#Cc1nc(COc2cccc(Cl)c2)oc1NCc1ccco1 the results were Pf growth 96h -19.1%, HCMV inh -25.9, Shiga inhibitor 65.2, Cycloheximide cs 50.4* and HCV inhibitor -1.2%.
CSc1ncccc1C(=O)OCC(=O)c1ccccc1Br was read as Pf growth 96h -20.9%, HCMV inh inconclusive, Pf growth 48h 44.0%, Shiga inhibitor 4.5, Cycloheximide cs 10.8 and HCV inhibitor 3.8%.
For CCN(CC)c1c([N+](=O)[O-])c(=O)n(CC)c2ccccc12 the results were Pf growth 96h inconclusive, HCMV inh -5.3, Pf growth 48h 13.1µM*, Shiga inhibitor -3.2, Cycloheximide cs -0.7 and HCV inhibitor inconclusive.
Screening CN(CC(=O)Nc1ccc(N2CCOCC2)cc1)C(=O)Cc1ccccc1 returned Pf growth 96h -24.2%, HCMV inh -23.7, Pf growth 48h -25.2% and HCV inhibitor -2.2%.
Screening COc1ccc(-c2cc(C(=O)N/N=C/c3sccc3C)c3ccccc3n2)c(OC)c1 returned Pf growth 96h 11.7µM*, HCMV inh -63.2*, Shiga inhibitor -6.5, Cycloheximide cs 5.3 and HCV inhibitor inconclusive.
For COc1ccc(NC2=C(NC(C)=O)C(=O)c3ccccc3C2=O)cc1 the results were Pf growth 96h -0.9%, HCMV inh -67.3*, Pf growth 48h inconclusive, Shiga inhibitor 25.0, Cycloheximide cs 6.8 and HCV inhibitor inconclusive.
For Cn1c(SCc2c(F)cccc2Cl)nnc1-c1cccs1 the results were Pf growth 96h inconclusive, HCMV inh -12.5, Pf growth 48h -22.8%, Shiga inhibitor 68.3*, Cycloheximide cs 27.8* and HCV inhibitor 4.2%.
`O=C(C1CCCCN1S(=O)(=O)c1ccc(F)cc1)N1CCN(c2ccccc2F)CC1` (stereo not drawn) gave Pf growth 96h 4.65µM*, HCMV inh 19.6, Pf growth 48h -6.6%, Shiga inhibitor 14.7, Cycloheximide cs -2.5 and HCV inhibitor 15.8%.

Compound activity deposited in PubChem BioAssay by National Center for Advancing Translational Sciences (NCATS).
